We go through 41 compounds from PMC4336329 (PLoS ONE, 2015).

About 14,000 (4.5%) of roughly 310,000 compounds showed an effect of 50% or more. Effects have a minus sign here. Only a selection was taken, and strong results are over-represented in it overall.
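Also: peak tail current of the secondary pulse compared with the same well before compound.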

The target in this assay is human ether-à-go-go-related gene (hERG) potassium channel (human, UniProt Q12809). Put plainly: primary screen, population patch clamp on CHO cells stably expressing hERG; higher = less effect of the substance.
Chain of human ether-à-go-go-related gene (hERG) potassium channel (Q12809 whole entry, looked up): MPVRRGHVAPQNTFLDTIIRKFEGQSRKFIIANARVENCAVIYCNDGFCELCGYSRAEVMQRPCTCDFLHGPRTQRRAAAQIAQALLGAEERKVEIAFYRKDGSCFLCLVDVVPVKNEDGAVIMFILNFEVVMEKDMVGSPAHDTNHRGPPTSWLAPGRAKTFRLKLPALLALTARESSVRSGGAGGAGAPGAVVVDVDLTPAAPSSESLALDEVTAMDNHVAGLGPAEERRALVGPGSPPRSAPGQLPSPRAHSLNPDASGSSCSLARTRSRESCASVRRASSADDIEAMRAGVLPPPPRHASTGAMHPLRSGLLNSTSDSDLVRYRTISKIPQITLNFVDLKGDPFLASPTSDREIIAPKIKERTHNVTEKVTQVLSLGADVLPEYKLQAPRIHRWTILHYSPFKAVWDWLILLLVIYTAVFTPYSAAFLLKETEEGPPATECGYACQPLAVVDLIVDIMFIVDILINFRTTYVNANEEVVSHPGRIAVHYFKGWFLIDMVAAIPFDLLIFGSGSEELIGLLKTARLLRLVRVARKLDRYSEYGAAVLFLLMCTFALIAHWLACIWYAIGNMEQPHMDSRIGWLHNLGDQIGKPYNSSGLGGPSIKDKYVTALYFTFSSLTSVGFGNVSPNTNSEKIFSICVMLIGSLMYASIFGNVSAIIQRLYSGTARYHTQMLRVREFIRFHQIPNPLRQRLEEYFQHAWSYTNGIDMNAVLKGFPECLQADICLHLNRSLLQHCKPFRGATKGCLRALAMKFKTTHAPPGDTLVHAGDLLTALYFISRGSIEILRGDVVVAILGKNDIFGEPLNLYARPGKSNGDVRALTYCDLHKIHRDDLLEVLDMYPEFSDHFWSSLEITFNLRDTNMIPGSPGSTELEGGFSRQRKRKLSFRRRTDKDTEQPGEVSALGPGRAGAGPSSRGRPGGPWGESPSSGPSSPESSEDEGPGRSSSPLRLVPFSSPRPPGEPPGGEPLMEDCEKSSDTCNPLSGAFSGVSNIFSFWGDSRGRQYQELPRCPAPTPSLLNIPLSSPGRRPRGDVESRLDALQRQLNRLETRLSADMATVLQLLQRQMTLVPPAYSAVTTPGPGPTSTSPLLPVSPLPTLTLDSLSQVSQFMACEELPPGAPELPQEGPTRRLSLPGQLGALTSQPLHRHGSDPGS
As for `CC(C)Cc1oc(C(=O)O)cc1CN.Cl`, the “hERG current change (%, negative = inhibition) at 10uM” value turned out to be -4.32%.

Turning to `Cc1cc2c(cc1S(=O)(=O)CCC(=O)NC1CCC(C)CC1)OCC(=O)N2` (centres unmarked), the “hERG current change (%, negative = inhibition) at 10uM” value amounted to -14.7%.

As for `Cc1onc(-c2ccccc2Cl)c1C(=O)Nc1nc2ccc(S(C)(=O)=O)cc2s1`, the “hERG current change (%, negative = inhibition) at 10uM” value is recorded as -2.5%.

Regarding `CC1(C)Cn2c(nnc2-c2ccccc2)S1`, the “hERG current change (%, negative = inhibition) at 10uM” value amounted to 14.1%.

Regarding `CCCc1nc2ccccc2c(=O)n1-c1ccc(C(=O)OCC)cc1`, the “hERG current change (%, negative = inhibition) at 10uM” value is listed as 13.5%.

As for `Cc1ccc2nc(-c3ccc(NS(=O)(=O)c4ccc(F)c(F)c4)cc3)sc2c1`, the “hERG current change (%, negative = inhibition) at 10uM” value is on record as 23.3%.

For `COc1ccc(S(=O)(=O)NCc2cc(=O)n(C)c(=O)n2C)cc1C`, the “hERG current change (%, negative = inhibition) at 10uM” value came to 22.6%.

Turning to `COc1ccc(S(=O)(=O)N2CCN(C)CC2)cc1C`, the “hERG current change (%, negative = inhibition) at 10uM” value is given as 7.28%.

In the case of `CCCCn1c(SCC(=O)Nc2cc(C)on2)nnc1-c1ccco1`, the “hERG current change (%, negative = inhibition) at 10uM” value is -23.3%.

Turning to `CCn1cc(C(=O)NCCCN2CCN(C)CC2)c(=O)c2cc(S(=O)(=O)N3CCc4ccccc4C3)ccc21`, the “hERG current change (%, negative = inhibition) at 10uM” value is -20.4%.

As to `CC(C)NC(=O)C1CCN(C2CCN(Cc3ccc4cccc(F)c4n3)CC2)CC1`, the “hERG current change (%, negative = inhibition) at 10uM” value is -38.6%.

Consider `CCn1ncc(CN2CCCC(CNC(=O)c3ccc(F)cc3)C2)c1C` (centres unmarked), for which the “hERG current change (%, negative = inhibition) at 10uM” value is -1.04%.

Consider `O=C(Cc1ccsc1)NNC(=O)c1ccccc1O`, for which the “hERG current change (%, negative = inhibition) at 10uM” value was 7.87%.

Take `COCc1cc(CN2CCCC(C(=O)c3cccc(C(F)(F)F)c3)C2)ccc1OC` (centres unmarked): the “hERG current change (%, negative = inhibition) at 10uM” value is reported as -63.1%.

Take `O=C1c2ccc3c4c(ccc(c24)C(=O)N1c1cccc(O)c1)C(=O)N(c1cccc(O)c1)C3=O`: the “hERG current change (%, negative = inhibition) at 10uM” value is 8.86%.

As for `Nc1nc(Cn2nnc(-c3ccccc3F)n2)nc(N2CCOCC2)n1`, the “hERG current change (%, negative = inhibition) at 10uM” value is recorded as -73.4%.

`COc1ccc(-c2cn3c(C)c(C(=O)N4CCN(c5ccc(F)cc5)CC4)sc3n2)cc1`: the “hERG current change (%, negative = inhibition) at 10uM” value turned out to be 1.07%.

Take `Cn1c(=O)n(Cc2ccccc2F)c2ccccc21`: the “hERG current change (%, negative = inhibition) at 10uM” value is -16.3%.

As to `CC(=O)Nc1sc2c(c1CN1CCN(c3ccccn3)CC1)CCCC2`, the “hERG current change (%, negative = inhibition) at 10uM” value is given as -55.3%.

Regarding `CN(CC(=O)Nc1c(Cl)cccc1Cl)C(=O)CC1OC(=O)c2ccccc21` (centres unmarked), the “hERG current change (%, negative = inhibition) at 10uM” value is listed as -2.8%.

As to `CC(=O)N1CCN(c2nnc(-c3ccc(C)cc3)c3ccccc23)CC1`, the “hERG current change (%, negative = inhibition) at 10uM” value is on record as -38.6%.

In the case of `Cc1cccc2sc(N(CCCN(C)C)C(=O)c3ccc(Cl)s3)nc12.Cl`, the “hERG current change (%, negative = inhibition) at 10uM” value is -69.7%.

As for `COc1cc2c(cc1OC)C1=C(C#N)CCC(=O)N1CC2`, the “hERG current change (%, negative = inhibition) at 10uM” value turned out to be 5.55%.

On to `CC1SCC(NC(=O)c2ccc(Cl)cc2)CS1` (centres unmarked), for which the “hERG current change (%, negative = inhibition) at 10uM” value was -0.992%.

Regarding `CSc1ccc(C(=O)C2CCCN(C(=O)c3nn(C)c(=O)c4ccccc34)C2)cc1` (centres unmarked), the “hERG current change (%, negative = inhibition) at 10uM” value is -64.9%.

In the case of `COc1ccccc1COCC(O)CN(Cc1ccco1)Cc1ccccc1O` (centres unmarked), the “hERG current change (%, negative = inhibition) at 10uM” value was -27%.

Consider `COc1ccccc1N1C(=O)CC(N2CCN(c3ccc(F)cc3)CC2)C1=O` (centres unmarked), for which the “hERG current change (%, negative = inhibition) at 10uM” value is -1.99%.

As to `O=C(Cc1ccc(Cl)c(Cl)c1)Nc1cccc2ncccc12`, the “hERG current change (%, negative = inhibition) at 10uM” value was 20.2%.

For the compound `COc1ccccc1C(=O)N/N=C/C(C)=C/c1ccccc1`, the “hERG current change (%, negative = inhibition) at 10uM” value was -73.8%.

As to `COc1ccc(N2CCN(C(=O)C(=O)c3cn(CC(=O)N4CCOCC4)c4ccccc34)CC2)cc1`, the “hERG current change (%, negative = inhibition) at 10uM” value is 2.05%.

`COc1ccccc1CCNC(=O)/C(=C/c1cccnc1)NC(=O)c1ccccc1`: the “hERG current change (%, negative = inhibition) at 10uM” value is -33.9%.

With `CCC(C)(C)NC(=O)C(c1ccccc1)N(Cc1cccs1)C(=O)Cn1nnc2ccccc21` (centres unmarked), the “hERG current change (%, negative = inhibition) at 10uM” value is on record as 7.58%.

With `O=c1c2cc(NC(=S)N3CCC(N4CCCCC4)CC3)ccc2nc2n1CCCCC2`, the “hERG current change (%, negative = inhibition) at 10uM” value is -3.94%.

`Cc1ccc(-c2noc(CN(C(=O)CCCN3C(=O)c4ccccc4C3=O)C(C)C)n2)cc1`: the “hERG current change (%, negative = inhibition) at 10uM” value is -39.7%.

Consider `O=C(COc1ccc(Cl)cc1)N(Cc1ccccc1)c1ccccn1`, for which the “hERG current change (%, negative = inhibition) at 10uM” value was -36%.

`Cc1cnc(NC(=O)CSc2ccccc2)s1`: the “hERG current change (%, negative = inhibition) at 10uM” value is 3.88%.

As to `CCOC(=O)c1c(NC(=S)NCc2ccccc2)sc2c1CCN(C(=O)OCC)C2`, the “hERG current change (%, negative = inhibition) at 10uM” value is listed as 32.8%.

Take `CC(C)N1CCN(Cc2nc3ccccc3s2)CC1CCO` (centres unmarked): the “hERG current change (%, negative = inhibition) at 10uM” value was determined as -37.6%.

For the compound `O=C1c2ccc(Oc3ccc4c(c3)C(=O)N(CCCO)C4=O)cc2C(=O)N1CCCO`, the “hERG current change (%, negative = inhibition) at 10uM” value was -1.78%.

On to `C#CCN(Cc1ccco1)C(=O)c1ccc(OC2CCN(Cc3ccccn3)CC2)cc1`, for which the “hERG current change (%, negative = inhibition) at 10uM” value was -66.9%.

Take `O=C(CN1C(=O)NC(Cc2ccccc2)C1=O)Nc1ccc(OC(F)F)cc1` (centres unmarked): the “hERG current change (%, negative = inhibition) at 10uM” value was -66.9%.
